Measurements taken from PubChem BioAssay AID1845224 (National Center for Advancing Translational Sciences (NCATS), 2023).
Results filed as inconclusive are left out. Calls of active or inactive are those of the source. The call rests on the fitted dose curve; in most records, active means well fitted curve in the direction sought with a large enough effect; inconclusive means small, poorly fitted or top-dose-only effect, or another doubt; inactive means no such curve, though single readings can be large or run the other way.

system: NanoLuc luciferase (engineered Oplophorus gracilirostris luciferase); test: Confirmatory Nanoluciferase (NLuc) qHTS assay for identification of artifact compounds.; settings: secreted NLuc in S16 cell medium, luminescence, 5 min; series mostly up to 39 µM
In short: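 Compounds were preincubated 15 min at room temperature with diluted secreted NanoLuc from S16 cell medium, then read by luminescence 5 min after Nano-Glo substrate. Percent inhibition versus DMSO and no-enzyme controls fitted by 4-parameter Hill curve.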

Potency, inactive:
COc1ccc(CCNC(=O)Cn2cc(C(=O)c3ccc(F)cc3)c(=O)c3ccc(C)nc32)cc1OC
O=C1c2ccccc2C(=O)N1Cc1ccccn1
O=C(COc1ccc(Cl)cc1)Nc1ccc2nc(SCC(=O)N3CCCC3)sc2c1
O=C(Nc1nnc(-c2ccco2)o1)c1ccc(Cl)c(Cl)c1
COc1ccc(NC(=O)c2cnn3c(-c4ccccc4)cc(C)nc23)cc1
COc1ccc(C2Nc3ccccc3C(=O)N2CC(C)(C)C)cc1COc1ccc(NC(C)=O)cc1 (configuration not stated)
CCc1ccc2oc(C(=O)Nc3cc(Cl)ccc3OC)cc(=O)c2c1
COc1ccccc1-c1nc2cc(NC(=O)c3ccccc3Cl)ccc2o1
CCN(CC)CCNC(=O)c1nn(C)c2c1CS(=O)(=O)c1ccccc1-2
CCc1ccc(Cn2c(CNS(=O)(=O)c3ccc(Cl)s3)nc3cccnc32)cc1
Cc1cc(C)cc(-n2c(SCC(=O)N3CCCCCC3)nc3c([nH]c4ccccc43)c2=O)c1
COc1ccccc1N1CCN(S(=O)(=O)c2c(C)nc3sc(C)c(C)n3c2=O)CC1
COc1cccc(C(=O)Nc2ccccc2-c2nnc(-c3ccc(C(C)(C)C)cc3)o2)c1
CC(=O)Nc1cc(-c2ccccc2)nn1Cc1cccc(Cl)c1
O=C(CSc1ccnc(=O)[nH]1)NCc1ccc(F)cc1
CCCNC(=O)N1CCCN(S(=O)(=O)c2ccc3c(ccn3CC)c2)CC1
CC(C)(O)C1CC[C@@]2(C)C3CCC4[C@@]5(C)CCCC(C)(C)C5C(O)C[C@]4(C)[C@]3(C)CC[C@@H]12 (some centres not stated)
